Screening data from PubChem.
CHO-K1 Ca antag: counter-screen for M1 antagonists: effect in parental CHO-K1 cells; 360,000 tested, 0.6% active; ATP-induced calcium, Fluo-8 fluorescence; inhibition, % at 3 µM;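 active means inhibition above a per-plate cutoff, the plate's mean sample inhibition plus 3 SD, cut at about 24% in these data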;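 further: 0% = DMSO plus EC80 ATP and 100% = DMSO alone without ATP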
M1 ag: activates human CHRM1 receptor; P11229; CHO-K1 hM1, Fluo-8 calcium fluorescence, agonist mode; 0% DMSO, 100% acetylcholine EC100; activation, % at 3 µM; 360,000 tested, 0.33% active;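 active means activation above the run's mean compound activation plus 3 SD, cut at about 16% in these data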;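 further: peak over basal fluorescence ratio within a 140 s kinetic read after compound addition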
Target sequence (P11229 whole entry, looked up): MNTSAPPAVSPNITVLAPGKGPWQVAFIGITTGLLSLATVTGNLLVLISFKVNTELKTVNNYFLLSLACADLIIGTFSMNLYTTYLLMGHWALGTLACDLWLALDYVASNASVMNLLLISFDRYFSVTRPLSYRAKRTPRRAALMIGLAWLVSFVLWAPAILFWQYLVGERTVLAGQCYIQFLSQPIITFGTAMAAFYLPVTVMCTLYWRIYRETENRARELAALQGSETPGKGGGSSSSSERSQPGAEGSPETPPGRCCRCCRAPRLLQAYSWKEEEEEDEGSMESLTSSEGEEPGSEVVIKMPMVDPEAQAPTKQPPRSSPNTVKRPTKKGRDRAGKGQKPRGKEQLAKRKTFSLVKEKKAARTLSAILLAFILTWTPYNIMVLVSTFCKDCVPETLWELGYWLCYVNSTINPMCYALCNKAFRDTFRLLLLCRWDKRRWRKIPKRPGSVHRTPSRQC
M1 PAM: human CHRM1 positive allosteric modulation. P11229. CHO-K1 hM1, Fluo-8 calcium fluorescence, ACh EC20; 0% = ACh EC20, 100% = maximal ACh. activation, % at 3 µM. 360,000 tested, 0.088% active; in the data active means activation above about 19%, passing the limit was not always enough
M1 ag parental: counter-screen for M1 agonists: effect in parental CHO-K1 cells; Fluo-8 calcium fluorescence; scaled to maximal ATP response, vehicle zero; activation, % at 3 µM; 360,000 tested, 0.48% active; AID 602248; in the data active means activation above about 15%;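 further: untransfected CHO-K1 host cells lacking M1 receptor as counterscreen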
CHRM1 antagonist: antagonists of human M1 muscarinic receptor; P11229; CHO-K1 hM1, Fluo-8 calcium fluorescence, ACh EC80 antagonist; AID 588852; inhibition, % at 3 µM; 360,000 tested, 1.3% active;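 active means percent inhibition above its own plate's cutoff, namely the mean of that plate's compound wells plus 3 SD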;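 further: peak over basal fluorescence ratio during 140 s after agonist addition; 0% = ACh EC80 plus DMSO and 100% = DMSO alone without agonist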
M1 PAM parental: counter-screen for M1 PAMs: effect in parental CHO-K1 cells. ATP EC20, Fluo-8 calcium fluorescence; 0% at ATP EC20, 100% at ATP max. activation, % at 3 µM. 360,000 tested, 0.02% active;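 active means activation above the run cutoff, the mean activation of all test compounds plus 3 SD, cut at about 40% in these data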;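 further: peak over basal fluorescence ratio in a 140 s read after ATP addition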
* marks the source's active call; other numbers are inactive results. Rows were chosen to be rich in hits. Some 2.4% of all compounds tested hit in one or more screens of this group.

SMILES | CHO-K1 Ca antag | M1 ag | M1 PAM | M1 ag parental | CHRM1 antagonist | M1 PAM parental
CCOC(=O)c1cccc(NC(=O)C2CCN(S(=O)(=O)c3cccs3)CC2)c1 | 2 | -2 | -2 | 5 | -2 | 1
COc1ccc(OC)c(-c2cc(C3CCN(c4cc(Cl)nc(N)n4)CC3)[nH]n2)c1 | 25* | -2 | -5 | 0 | 18 | -7
CC(C)=CCN1CCN(Cc2nc(-c3ccccc3)cs2)CC1CCO (stereo not drawn) | 2 | -7 | -22 | 1 | 34* | -3
N=C(N)SCc1ccccn1 | -1 | 30* | -6 | 0 | -2 | 26
CCOC(=O)c1cc(C#N)c(SCC(=O)c2cc(C#N)c(SC)nc2C)nc1C | -8 | -4 | -8 | 0 | 20 | 2
COCOCCn1cc(CN2CCS(=O)(=O)N(Cc3ccc(-c4cccc(N(C)C)c4)cc3)C(C(C)C)C2=O)nn1 (stereo not drawn) | -3 | -6 | -5 | 0 | 4 | 4
CCN(CC)C1CCN(C(=O)c2cc(COc3cccc4cccnc34)on2)C1 (stereo not drawn) | -11 | -1 | -21 | 0 | 73* | 4
COc1cccc(-c2nc(CS(=O)(=O)CC(=O)NCCCN3CC(C)CC(C)C3)c(C)o2)c1 (stereo not drawn) | 2 | -6 | -19 | 0 | 41* | -12
OCC[C@@H]1C[C@H](O)[C@@H](O)[C@]2(OCc3ccc(CO)cc32)O1 | 14 | 0 | 11 | 0 | -6 | 15
O=C(C[C@@H]1C/C=C/CC[C@H](Cc2ccc(F)cc2)C(=O)OCCNC1=O)N[C@H](CO)Cc1ccccc1 | 3 | -4 | -6 | 0 | 10 | -10
CC1=NN(c2ccccc2)C(c2ccco2)C1 (stereo not drawn) | -8 | -1 | 10 | 0 | -15 | 6
O=C(NCc1ccco1)Nc1ccc([N+](=O)[O-])cc1 | -19 | -1 | -8 | 6 | 8 | 13
CN(C)S(=O)(=O)c1ccc(NC(=O)c2cc(-c3cccs3)nc3ccccc23)cc1 | 10 | -1 | -16 | 6 | 42* | -6
CCCCC[C@@H]1[C@@H]2C(=C(OCC)C[C@@H]3C(=O)N(c4ccccc4)C(=O)[C@H]23)[C@H](c2ccccc2)N1S(=O)(=O)c1ccc(C)cc1 | 25* | 5 | 5 | 0 | -5 | -1
CCc1ccccc1NC(=O)COC(=O)C1CC(=O)N(c2ccc(F)cc2)C1 (stereo not drawn) | 29* | -3 | -6 | 0 | 12 | -8
COC(=O)c1c(N)nc(C)n1-c1ccc(OC)cc1 | 25* | -2 | -1 | 0 | 6 | -6
COc1ccccc1OCC(=O)NNC(=O)C1CCN(c2ncnc3sc(C)c(C)c23)CC1 | -12 | -3 | -12 | 8 | 12 | 0
CCOC(=O)c1c(OCCO)nn(-c2ccc(Cl)cc2)c1N | 33* | -2 | -9 | 3 | 7 | -18
Cc1ccc(Cc2nc3ccccc3[nH]2)cc1 | -9 | -1 | 6 | 1 | 1 | 12
C=CCN(C(=O)CNC(=O)c1ccco1)C(C(=O)NC1CCCCC1)c1ccc(OC)cc1 (stereo not drawn) | -6 | -3 | -7 | 0 | 15 | 9
CCC(=O)/C=C1\Sc2ccc(OC)cc2N1CC | 9 | -4 | 6 | -1 | 2 | 0
Cc1onc(-c2ccccc2)c1C(=O)NNC(=O)c1ccccc1 | -15 | -2 | 10 | 0 | -17 | 12
CCN(C[C@H]1N[C@@](CC)(C(=O)OC)[C@H]2C(=O)N(Cc3ccccc3)C(=O)[C@@H]12)C(=O)c1ccc(C(C)(C)C)cc1 | -9 | 0 | -14 | 6 | 28* | 17
CCN1C(=O)/C(=C/C=C2/SCCN2C)SC1=S | 12 | 8 | 6 | 3 | -4 | 2
CC(CN1CCCCC1)OC(=O)c1cccc(F)c1 (stereo not drawn) | -11 | -7 | 8 | 0 | -14 | 17
SMILES | CHO-K1 Ca antag | M1 ag | M1 PAM | M1 ag parental | CHRM1 antagonist | M1 PAM parental
Cc1ccc(CN(C)C[C@@H]2OCc3cnnn3CCCC(=O)N([C@H](C)CO)C[C@H]2C)cc1 | 8 | -9 | 6 | 0 | -11 | 2
O=C(O)CCCCn1c(SCc2cc(=O)n3cc(Cl)ccc3n2)nc2ccsc2c1=O | -1 | -7 | 3 | 1 | -8 | 13
O=C(COc1ccccc1Cl)c1ccc[nH]1 | 8 | -11 | -5 | 2 | 29* | 9
OC(c1cccs1)(c1cccs1)C1C[N+]2(CF)CCC1CC2 (stereo not drawn) | -5 | -8 | -22 | 1 | 83* | 22
O=C(C1CCCCC1)N1C[C@@H](O)[C@H](n2cc(C3CC3)nn2)C[C@@H]1c1ccccc1 | -1 | 1 | 11 | 0 | -7 | 4
CCN(CCO)Cc1csc2ccccc12 | -4 | -1 | 9 | 0 | -7 | 10
COc1ccc(CCN2CC(O)=C(c3nc(C)cs3)C2=N)cc1OC | 15 | -4 | 2 | 0 | 3 | -5
O=C(NC1CCC(O)CC1)C1CCN(S(=O)(=O)c2c(Cl)cccc2Cl)CC1 (stereo not drawn) | -15 | -5 | -2 | 1 | 7 | 17
CCCCCCNc1c([N+](=O)[O-])c(=O)sc2ccccc12 | 1 | -2 | -19 | 8 | 42* | -7
CCN(CC)S(=O)(=O)c1cccc(NC(=O)COC(=O)c2ccc(Br)o2)c1 | 6 | -1 | -8 | 25* | 11 | 0
C=CCCC(=O)N1C[C@H]2CON(C)[C@H]2C[C@H]1c1ccc(Br)cc1 | 13 | 2 | 5 | 0 | -14 | -8
CC(C)C(NC(=O)c1ccccc1)C(=O)N1CCN(C/C=C/c2ccccc2)CC1 (stereo not drawn) | -15 | -3 | -6 | 0 | 5 | 6
Cc1ccc(C(C(=O)NC2CCCCC2)N2CCCC2)cc1 (stereo not drawn) | -9 | -6 | -22 | 1 | -7 | 28
COc1ccc(CN2CCN(C(=O)CCC(=O)Nc3nnc(C4CCCCC4)s3)CC2)cc1F | -15 | -2 | -17 | 5 | 34* | 27
CC(=O)Nc1ccc(CN(C)CC2CCCN(CCc3cccc(C(F)(F)F)c3)C2)cc1 (stereo not drawn) | -11 | -8 | -29 | 0 | 52* | 15
Cc1ccc(NC(=O)CN2C(=O)NC(C)(c3ccc(Cl)cc3)C2=O)cc1 (stereo not drawn) | 6 | 18* | 15 | 6 | -2 | -8
CN1CCCN=C1COC(=O)C(O)(c1ccccc1)C1CCCCC1 (stereo not drawn) | 2 | -8 | -26 | 0 | 99* | -10
CCOC(=O)C(C)N1c2cccc3cccc(c23)S1(=O)=O (stereo not drawn) | -19 | -5 | 6 | 0 | -6 | 6
